The values that follow come from ChEMBL document CHEMBL1961873, “Compounds: GSK PKIS; Assays: Nanosyn kinase panel” (2012).

The subject of assay [1] is Tyrosine-protein kinase ABL1 (Homo sapiens), P00519 [T315I]. As to conditions: at 1 µM.
For assay [2], the system named is Tyrosine-protein kinase ABL1 (Homo sapiens), P00519 [Y253F]. As to conditions: at 0.1 µM.
Assay [3] has the same test system. As to conditions: at 1 µM.
The target of assay [4] is Tyrosine-protein kinase ABL1 (Homo sapiens) (UniProt P00519). As to conditions: at 0.1 µM.
The target is the same in assay [5]. As to conditions: at 1 µM.
The target of assay [6] is ALK tyrosine kinase receptor (Homo sapiens) (UniProt Q9UM73). As to conditions: at 0.1 µM.
Chain of ALK tyrosine kinase receptor (Homo sapiens) (Q9UM73 19-1620 limits assumed): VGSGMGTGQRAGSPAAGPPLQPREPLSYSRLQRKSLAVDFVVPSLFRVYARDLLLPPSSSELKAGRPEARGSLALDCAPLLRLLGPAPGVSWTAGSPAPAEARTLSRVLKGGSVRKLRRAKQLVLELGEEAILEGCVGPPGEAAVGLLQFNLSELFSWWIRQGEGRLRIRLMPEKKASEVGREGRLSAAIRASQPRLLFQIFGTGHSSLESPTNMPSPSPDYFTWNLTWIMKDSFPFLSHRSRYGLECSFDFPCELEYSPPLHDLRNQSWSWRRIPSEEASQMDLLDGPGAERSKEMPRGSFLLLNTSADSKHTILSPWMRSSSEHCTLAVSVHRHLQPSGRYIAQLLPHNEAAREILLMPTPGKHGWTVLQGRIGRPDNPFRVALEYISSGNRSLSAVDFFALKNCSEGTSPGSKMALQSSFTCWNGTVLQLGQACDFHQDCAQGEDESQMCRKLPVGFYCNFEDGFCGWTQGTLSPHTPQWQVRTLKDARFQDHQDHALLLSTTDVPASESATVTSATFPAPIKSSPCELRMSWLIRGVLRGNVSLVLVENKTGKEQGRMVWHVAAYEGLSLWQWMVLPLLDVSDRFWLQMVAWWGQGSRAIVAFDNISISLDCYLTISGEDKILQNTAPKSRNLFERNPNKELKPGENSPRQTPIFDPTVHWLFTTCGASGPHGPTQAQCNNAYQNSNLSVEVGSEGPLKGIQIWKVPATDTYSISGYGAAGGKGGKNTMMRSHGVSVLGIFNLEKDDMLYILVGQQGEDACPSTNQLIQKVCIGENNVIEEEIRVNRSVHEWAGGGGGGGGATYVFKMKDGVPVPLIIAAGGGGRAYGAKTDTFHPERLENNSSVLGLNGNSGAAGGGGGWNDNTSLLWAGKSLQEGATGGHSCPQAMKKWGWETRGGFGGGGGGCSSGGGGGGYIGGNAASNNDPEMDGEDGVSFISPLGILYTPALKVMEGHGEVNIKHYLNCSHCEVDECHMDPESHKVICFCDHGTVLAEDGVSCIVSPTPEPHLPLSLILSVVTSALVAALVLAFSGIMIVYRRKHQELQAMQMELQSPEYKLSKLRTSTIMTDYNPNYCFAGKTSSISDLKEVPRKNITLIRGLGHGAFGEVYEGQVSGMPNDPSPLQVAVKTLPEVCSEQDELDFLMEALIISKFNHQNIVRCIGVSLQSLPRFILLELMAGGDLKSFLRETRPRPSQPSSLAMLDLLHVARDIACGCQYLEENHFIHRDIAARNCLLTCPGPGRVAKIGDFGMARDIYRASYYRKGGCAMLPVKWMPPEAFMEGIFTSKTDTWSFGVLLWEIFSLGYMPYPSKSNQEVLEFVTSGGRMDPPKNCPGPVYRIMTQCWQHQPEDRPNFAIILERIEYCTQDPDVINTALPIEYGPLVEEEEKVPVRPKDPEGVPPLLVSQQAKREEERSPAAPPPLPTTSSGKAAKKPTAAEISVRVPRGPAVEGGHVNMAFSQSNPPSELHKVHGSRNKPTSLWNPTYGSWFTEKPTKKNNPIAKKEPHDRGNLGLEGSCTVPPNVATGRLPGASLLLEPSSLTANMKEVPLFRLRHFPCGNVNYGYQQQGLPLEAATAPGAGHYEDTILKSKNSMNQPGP
Assay [7] shares this target. As to conditions: at 1 µM.
Assay [8] addresses Tyrosine-protein kinase ABL2 (Homo sapiens) (UniProt P42684). As to conditions: at 0.1 µM.
Assay [9] shares this target. As to conditions: at 1 µM.
The target of assay [10] is Tyrosine-protein kinase receptor UFO (Homo sapiens) (UniProt P30530). As to conditions: at 0.1 µM.
Assay [11] has the same target. As to conditions: at 1 µM.
The target of assay [12] is Tyrosine-protein kinase Blk (Homo sapiens) (UniProt P51451). As to conditions: at 0.1 µM.
Chain of Tyrosine-protein kinase Blk (Homo sapiens) (P51451 2-505 limits assumed): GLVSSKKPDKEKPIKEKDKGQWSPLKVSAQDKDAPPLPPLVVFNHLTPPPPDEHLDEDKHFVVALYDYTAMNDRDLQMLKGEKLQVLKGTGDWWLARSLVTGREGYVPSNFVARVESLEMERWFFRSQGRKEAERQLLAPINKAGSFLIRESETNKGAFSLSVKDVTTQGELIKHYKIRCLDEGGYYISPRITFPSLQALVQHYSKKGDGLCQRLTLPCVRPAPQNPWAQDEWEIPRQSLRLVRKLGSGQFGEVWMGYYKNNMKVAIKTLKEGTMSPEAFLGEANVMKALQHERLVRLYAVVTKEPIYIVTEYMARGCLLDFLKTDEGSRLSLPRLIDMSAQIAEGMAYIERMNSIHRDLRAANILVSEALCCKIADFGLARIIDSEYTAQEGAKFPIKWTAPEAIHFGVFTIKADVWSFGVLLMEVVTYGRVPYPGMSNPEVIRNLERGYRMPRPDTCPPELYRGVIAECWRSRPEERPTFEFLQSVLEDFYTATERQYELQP
Assay [13] has the same target. As to conditions: at 1 µM.
Assay [14] addresses T1, Cytoplasmic tyrosine-protein kinase BMX (Homo sapiens) (UniProt P51813).
T1 sequence (whole entry): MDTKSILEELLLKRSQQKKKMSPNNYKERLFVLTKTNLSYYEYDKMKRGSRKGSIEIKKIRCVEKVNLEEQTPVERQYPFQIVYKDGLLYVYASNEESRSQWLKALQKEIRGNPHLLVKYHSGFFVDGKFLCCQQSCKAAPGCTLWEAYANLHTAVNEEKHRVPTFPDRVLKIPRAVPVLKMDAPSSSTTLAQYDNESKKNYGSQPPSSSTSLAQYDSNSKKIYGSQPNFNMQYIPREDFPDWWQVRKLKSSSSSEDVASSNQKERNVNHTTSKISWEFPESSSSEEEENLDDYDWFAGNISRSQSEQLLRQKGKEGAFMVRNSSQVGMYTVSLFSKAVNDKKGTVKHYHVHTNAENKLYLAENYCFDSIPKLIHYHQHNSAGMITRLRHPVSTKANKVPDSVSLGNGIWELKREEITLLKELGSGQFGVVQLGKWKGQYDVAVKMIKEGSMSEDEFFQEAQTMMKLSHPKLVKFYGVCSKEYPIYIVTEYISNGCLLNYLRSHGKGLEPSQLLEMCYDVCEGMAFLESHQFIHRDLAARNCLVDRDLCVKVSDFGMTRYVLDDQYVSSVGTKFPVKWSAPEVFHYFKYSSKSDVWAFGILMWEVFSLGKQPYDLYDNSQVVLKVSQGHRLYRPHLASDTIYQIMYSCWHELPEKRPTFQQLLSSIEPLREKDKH
As to conditions: at 0.1 µM.

Assay [15] concerns the target T1, Cytoplasmic tyrosine-protein kinase BMX (Homo sapiens). As to conditions: at 1 µM.
Assay [16] deals with Protein-tyrosine kinase 6 (Homo sapiens) (UniProt Q13882). As to conditions: at 0.1 µM.
Chain of Protein-tyrosine kinase 6 (Homo sapiens) (Q13882 whole entry, looked up): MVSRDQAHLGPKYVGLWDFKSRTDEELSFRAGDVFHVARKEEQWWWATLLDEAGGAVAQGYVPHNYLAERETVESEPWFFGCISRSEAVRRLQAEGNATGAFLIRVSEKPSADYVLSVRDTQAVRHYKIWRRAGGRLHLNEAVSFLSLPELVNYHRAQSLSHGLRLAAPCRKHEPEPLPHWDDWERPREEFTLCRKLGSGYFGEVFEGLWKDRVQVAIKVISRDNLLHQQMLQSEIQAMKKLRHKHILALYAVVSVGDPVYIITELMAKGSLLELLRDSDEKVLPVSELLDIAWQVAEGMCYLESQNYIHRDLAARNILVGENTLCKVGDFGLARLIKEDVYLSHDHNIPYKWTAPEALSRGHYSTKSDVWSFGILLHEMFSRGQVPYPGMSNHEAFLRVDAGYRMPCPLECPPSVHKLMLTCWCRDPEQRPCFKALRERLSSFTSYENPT
Assay [17] has the same target. As to conditions: at 1 µM.
For assay [18], the target named is Tyrosine-protein kinase BTK (Homo sapiens) (UniProt Q06187). As to conditions: at 0.1 µM.
Chain of Tyrosine-protein kinase BTK (Homo sapiens) (Q06187 whole entry): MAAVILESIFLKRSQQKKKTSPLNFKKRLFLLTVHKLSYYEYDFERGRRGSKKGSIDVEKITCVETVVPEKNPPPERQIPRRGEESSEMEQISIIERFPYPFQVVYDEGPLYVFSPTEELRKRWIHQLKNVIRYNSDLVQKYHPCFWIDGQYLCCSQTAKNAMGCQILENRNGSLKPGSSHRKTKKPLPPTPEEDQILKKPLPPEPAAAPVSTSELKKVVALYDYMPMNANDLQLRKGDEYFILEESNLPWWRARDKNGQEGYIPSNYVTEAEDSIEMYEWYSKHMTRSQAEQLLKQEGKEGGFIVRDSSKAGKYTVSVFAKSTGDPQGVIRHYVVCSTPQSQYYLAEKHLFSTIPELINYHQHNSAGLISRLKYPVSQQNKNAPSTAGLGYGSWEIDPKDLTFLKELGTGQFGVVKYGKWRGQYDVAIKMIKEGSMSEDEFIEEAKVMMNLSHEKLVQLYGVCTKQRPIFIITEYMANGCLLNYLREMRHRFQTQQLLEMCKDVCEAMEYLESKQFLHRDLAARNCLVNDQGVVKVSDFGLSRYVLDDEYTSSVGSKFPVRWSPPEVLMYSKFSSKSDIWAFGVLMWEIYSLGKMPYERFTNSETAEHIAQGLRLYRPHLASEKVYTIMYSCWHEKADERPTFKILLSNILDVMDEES
Assay [19] has the same target. As to conditions: at 1 µM.
Assay [20] deals with Tyrosine-protein kinase CSK (Homo sapiens) (UniProt P41240). As to conditions: at 0.1 µM.
Chain of Tyrosine-protein kinase CSK (Homo sapiens) (P41240 2-450 limits assumed): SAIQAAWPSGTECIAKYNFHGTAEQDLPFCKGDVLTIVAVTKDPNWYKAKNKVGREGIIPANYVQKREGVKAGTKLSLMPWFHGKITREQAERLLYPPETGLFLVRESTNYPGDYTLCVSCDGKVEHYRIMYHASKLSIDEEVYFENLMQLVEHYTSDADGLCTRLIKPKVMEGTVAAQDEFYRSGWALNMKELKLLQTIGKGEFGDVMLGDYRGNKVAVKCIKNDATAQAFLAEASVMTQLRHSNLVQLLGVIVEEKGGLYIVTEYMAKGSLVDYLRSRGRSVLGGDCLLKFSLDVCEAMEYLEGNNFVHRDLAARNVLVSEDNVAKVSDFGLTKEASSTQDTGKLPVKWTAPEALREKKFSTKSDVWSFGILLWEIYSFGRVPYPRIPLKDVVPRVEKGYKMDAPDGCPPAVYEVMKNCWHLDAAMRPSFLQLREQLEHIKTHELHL

The inhibition is the change of the read-out against control, counted positive when it falls.

Chain of Tyrosine-protein kinase ABL2 (Homo sapiens) (P42684 whole entry): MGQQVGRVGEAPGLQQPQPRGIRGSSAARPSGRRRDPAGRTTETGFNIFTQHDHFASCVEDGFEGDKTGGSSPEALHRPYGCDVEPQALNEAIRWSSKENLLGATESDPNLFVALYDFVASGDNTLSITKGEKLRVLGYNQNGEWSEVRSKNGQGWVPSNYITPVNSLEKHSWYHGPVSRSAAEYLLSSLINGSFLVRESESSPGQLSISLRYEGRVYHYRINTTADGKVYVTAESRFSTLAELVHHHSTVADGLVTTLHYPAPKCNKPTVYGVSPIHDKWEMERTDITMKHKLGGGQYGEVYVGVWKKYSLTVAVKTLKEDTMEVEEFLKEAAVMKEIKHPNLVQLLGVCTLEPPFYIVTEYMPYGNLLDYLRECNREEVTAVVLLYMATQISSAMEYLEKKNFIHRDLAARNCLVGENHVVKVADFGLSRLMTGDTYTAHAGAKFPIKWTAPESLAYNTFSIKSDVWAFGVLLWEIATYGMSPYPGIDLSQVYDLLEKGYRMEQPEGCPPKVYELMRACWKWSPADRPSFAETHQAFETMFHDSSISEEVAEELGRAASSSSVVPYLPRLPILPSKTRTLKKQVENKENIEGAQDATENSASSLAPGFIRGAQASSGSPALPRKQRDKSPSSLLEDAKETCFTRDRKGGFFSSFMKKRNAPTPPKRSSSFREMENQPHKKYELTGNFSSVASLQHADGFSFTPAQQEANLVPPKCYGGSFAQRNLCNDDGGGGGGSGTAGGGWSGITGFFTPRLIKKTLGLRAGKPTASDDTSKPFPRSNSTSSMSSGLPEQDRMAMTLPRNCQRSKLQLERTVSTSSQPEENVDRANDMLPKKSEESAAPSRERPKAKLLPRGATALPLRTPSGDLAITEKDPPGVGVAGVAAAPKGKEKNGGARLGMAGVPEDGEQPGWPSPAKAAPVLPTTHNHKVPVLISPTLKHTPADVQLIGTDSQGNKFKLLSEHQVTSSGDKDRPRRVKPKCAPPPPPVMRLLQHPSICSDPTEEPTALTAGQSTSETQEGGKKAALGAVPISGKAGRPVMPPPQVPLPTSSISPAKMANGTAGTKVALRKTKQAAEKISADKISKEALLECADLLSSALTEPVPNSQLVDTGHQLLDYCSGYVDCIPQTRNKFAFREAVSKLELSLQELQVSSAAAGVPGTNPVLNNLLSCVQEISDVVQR

For `Cc1ccc2c(-c3ccnc(Nc4cccc(C(F)(F)F)c4)n3)c(-c3ccccc3)nn2n1`, the inhibition in assay [1] worked out at 20.8%; in assay [2] it was 12.2%; in assay [3], 53.3%; in [4], 7.07%; in [5], 36.1%; in assay [6] it was 3.25%. Moreover, the inhibition was 3.77% in assay [7]; -9.35% in assay [8]; 33.7% in assay [9]; -5.69% in assay [10]; -3.9% in assay [11]; 12.4% in assay [12]. Also, the inhibition in [13] worked out at 68.1%; in assay [14], 7.21%; in [15] it was 38.2%; in assay [16], 15.5%; in [17], 70.9%; in assay [18] it was 0.51%. For the same compound, the figures for the inhibition in assay [19] and in assay [20] were 5.18% and 4.63%, respectively.

Consider `NS(=O)(=O)c1cccc(-c2cc3ccncc3cc2OCc2ccccc2)c1`, for which the inhibition in assay [1] turned out to be 2.66%; in [2] it was 2.88%; in [3] it was 5.09%; in assay [4], 4.3%; in [5], 12.2%; in [6] it was 2.82%. Moreover, the inhibition was 7.12% in assay [7]; 4.36% in assay [8]; 15.2% in assay [9]; -7.61% in assay [10]; -7.14% in assay [11]; 2.09% in [12]. Also, the inhibition in assay [13] was 6.09%; in assay [14] it was -0.13%; in [15], 4.21%; in [16], 4.43%; in assay [17], 4.64%; in assay [18], -0.27%. Also, the results for the inhibition in assay [19] and in [20] were 0.84% and 5.62%, respectively.

Turning to `CS(=O)(=O)Nc1cccc(-c2ccc3c(NC(=O)C4CC4)n[nH]c3c2)c1`, the inhibition in assay [1] was 30.6%; in assay [2] it was 1.55%; in assay [3], 11.8%; in assay [4], 1.81%; in [5], 17.9%; in [6], 0.61%. Also, the inhibition in assay [7] stood at 1.09%; in assay [8], 2.46%; in [9], 3.55%; in [10], 0.1%; in assay [11] it was 1.68%; in assay [12] it was 0.09%. In addition, the inhibition was 4.51% in assay [13]; 4.15% in assay [14]; 1.52% in [15]; -1.65% in assay [16]; -2.5% in assay [17]; 0.45% in assay [18]. Moreover, the inhibition is 1.66% in [19] and -2.14% in assay [20].

As to `Cc1cc(Cl)cc2c1NC(=O)C2=NNc1ccc(S(N)(=O)=O)cc1`, the inhibition was found to be 4.99% in [1]; 3.5% in assay [2]; 6.19% in assay [3]; 2.11% in assay [4]; 7.99% in assay [5]; 0.72% in assay [6]. Further, the inhibition in assay [7] is 1.88%; in assay [8], 3.13%; in assay [9] it was 7.59%; in assay [10] it was -3.23%; in assay [11], -2.47%; in assay [12], 1.98%. Further, the inhibition is 1.63% in assay [13]; 3.4% in [14]; 2.55% in assay [15]; -0.72% in assay [16]; 1.77% in assay [17]; 2.48% in [18]. Also, the inhibition is 0.33% in assay [19] and -0.78% in assay [20].

`FC(F)(F)c1ccc(-c2nn3ncccc3c2-c2ccnc(Nc3ccc4c(c3)OCCO4)n2)cc1`: the inhibition in [1] is 9.38%; in [2] it was 0.98%; in [3], 7.07%; in assay [4] it was 5.3%; in assay [5], 13.7%; in assay [6] it was -1.39%. Besides, the inhibition in assay [7] was 1.59%; in assay [8], 5.58%; in assay [9], 9.47%; in assay [10] it was 8.69%; in assay [11], 7.56%; in assay [12], 3.74%. Also, the inhibition was 15.7% in assay [13]; 2.61% in assay [14]; 0.4% in assay [15]; -0.58% in assay [16]; 12% in [17]; 0.26% in assay [18]. The inhibition in [19] is 7.22%; in [20] it was -0.13%.

Consider `COc1ccc2ncnc(Nc3ccc(OCc4ccccc4)cc3)c2c1`, for which the inhibition in assay [1] is 3.21%; in [2], 2.03%; in [3], 1.02%; in assay [4], 1.65%; in assay [5], 4.79%; in assay [6] it was 0.66%. Moreover, the inhibition in assay [7] was 0.87%; in [8], 2.72%; in [9], 4.53%; in [10] it was -3.58%; in assay [11] it was -5.04%; in [12], 2.17%. The inhibition in [13] was 6.3%; in assay [14], 2.68%; in [15], 2.81%; in assay [16] it was 0.54%; in [17] it was 9.39%; in [18], -0.01%. In addition, the inhibition in assay [19] was found to be 1.33%; in assay [20], 2.5%.
